# PubChem BioAssay (Tox21)
# Several values for one entry are separate records, joined by “and”; a condition that tells them apart may be missing. Equal values may be shown once. Records with an inconclusive call do not appear. Where a call stands in place of a potency, no number is given. A structure can be active in one record and inactive in another. Activity calls are given as the source filed them. Calls follow the shape of the dose curve; as a rule, active = well fitted cell-killing curve with a large enough effect in the repeat runs; inconclusive = weak or mixed curves, or effect the other way; inactive = no such curve, though single readings can be large or run the other way.
# Assay: qHTS assay to identify small molecule agonists of the RXR signaling pathway - cell viability counter screen (AID 1159529); also: nearly all actives have a fitted effect of over 50% in size
# Details: RXR-alpha-bla HEK293T viability, CellTiter-Glo, 16 h; series mostly up to 76.8 µM; activity change, negative = cytotoxicity: at the top concentration
# Procedure, shortened: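 Luminescence from CellTiter-Glo (30 min, RT) measured viability in the same wells as the beta-lactamase reporter readout. Cells: GeneBLAzer RXR-alpha HEK 293T, 2% charcoal-stripped FBS. Compound exposure 16 hr, 37 C.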
# Potency is read from the fitted curve at half-maximal effect.
Compound,"activity change, negative = cytotoxicity",Potency
COc1ccc(C=O)cc1OC,8.86% (inactive),–
CC(C)=CC1C(C(=O)OCc2cccc(Oc3ccccc3)c2)C1(C)C (stereo not drawn),–,inactive
Oc1ccc(Cl)cc1Cl,–,inactive
CC(C)(c1ccccc1)c1ccc(O)cc1,–,43.3 µM (active) and 54.9 µM (active)
Nc1ccc2ccccc2c1,–,inactive
N#Cc1c(Cl)c(Cl)c(Cl)c(C#N)c1Cl,–,6.05 µM (active) and 4.9 µM (active)
CCOC(=O)c1ccccc1N,–,inactive
CN(C)c1ccccc1,–,inactive
COP(=S)(OC)Oc1ccc(Sc2ccc(OP(=S)(OC)OC)cc2)cc1,–,inactive
CCCCSP(=O)(SCCCC)SCCCC,–,inactive
CC(C)(c1ccc(OCC2CO2)cc1)c1ccc(OCC2CO2)cc1 (stereo not drawn),–,49.6 µM (active) and inactive
Brc1ccc(Br)cc1,–,inactive
CSc1nc(NC(C)C)nc(NC(C)C)n1,–,inactive
Clc1ccc(C(Cl)(Cl)Cl)cc1,–,inactive
[CH3][Sn]([Cl])([Cl])[Cl],–,inactive
Nc1ncn[nH]1,–,inactive
CC(O)CN(CC(C)O)CC(C)O (stereo not drawn),–,inactive
CCCCOCC1CO1 (stereo not drawn),–,inactive
N#CC(c1ccccc1)c1ccccc1,–,inactive

Compound,"activity change, negative = cytotoxicity",Potency
O=P(OCCCl)(OCCCl)OCCCl,–,inactive
CCCCC(C#N)(Cn1cncn1)c1ccc(Cl)cc1 (stereo not drawn),–,inactive
CC(C)COC(=O)c1ccccc1C(=O)OCC(C)C,–,inactive
CCOP(=S)(OCC)OP(=S)(OCC)OCC,–,inactive
Cc1ccc(N=CN(C)C=Nc2ccc(C)cc2C)c(C)c1,–,43.8 µM (active) and 43.6 µM (active) and inactive
C[C@]12CC[C@H]3[C@@H](CCC4=CC(=O)CC[C@@H]43)[C@@H]1CC[C@@H]2O,–,inactive
ClCC(Cl)CCl,–,inactive
CC1CC(=O)O1 (stereo not drawn),7.69% (inactive),–
CCOP(=S)(OCC)SCn1c(=O)oc2cc(Cl)ccc21,-2.75% (inactive),–
COC(=O)Nc1nc2ccccc2[nH]1,–,inactive
Clc1ccccc1-c1nnc(-c2ccccc2Cl)nn1,–,inactive
Clc1cccc(Cl)c1,–,inactive
OC(c1ccc(Cl)cc1)(c1cncnc1)c1ccccc1Cl (stereo not drawn),-10.6% (inactive),–
CCCCCCCCCc1ccc(O)cc1,–,55.5 µM (active)
CC1=C(C(=O)Nc2ccccc2)SCCO1,–,inactive
CCOP(=O)(OCC)OCC,–,inactive
ClC(Cl)=C(Cl)C(Cl)=C(Cl)Cl,–,inactive
CNC(=O)Oc1cccc2c1OC(C)(C)C2,–,inactive
O=NN1CCOCC1,–,inactive
